Assay results reported in PubChem BioAssay AID1069 (NMMLSC, 2008).
Calls of active or inactive are those of the source.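 Rule for the calls: active = high combined rank on largest and smallest cell-count-weighted shift across three tests, rank score above 45, floors 50 and 25 (some results past the limit were not filed as active); inactive = the rest.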

Assay: activators of LNCaP cell differentiation, retest, confirmation, side scatter shift, flow cytometry (AID 1069);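 note: LNCaP human prostate cancer cells in low-serum medium with charcoal-stripped FBS; percent of cells with raised granularity gated so DMSO controls show 10%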
Settings: 4 d, stronger effect = higher value

| SMILES | side scatter shift (at 100 µM) | side scatter shift (side scatter shift, at 10 µM) [%] |
| --- | --- | --- |
| CN(C)c1ccc(CNC2CC(C)(C)NC(C)(C)C2)cc1 | 49.2% (active) | 10.6 |
| CCCCn1c2c(c3ccccc31)CCc1nonc1-2 | 20.1% (inactive) | 2.8 |
| CCN(CC)CCNC(=O)c1nn(-c2ccc(C)cc2)c(=O)c2c1c1ccccc1n2C | 50% (inactive) | 5.55 |
| Cc1oc(-c2ccc(Cl)cc2)nc1CN1CCCC(C(=O)NCc2ccccn2)C1 (stereo not drawn) | 26.5% (inactive) | 6.45 |
| CCOC(=O)c1[nH]c(C)c(C(=O)NC2CCCCCC2)c1C | 4.8% (inactive) | 8.6 |
| Cc1oc(-c2cccc(Cl)c2)nc1CN1CCCC(C(=O)NC(C)c2ccc3c(c2)OCCO3)C1 (stereo not drawn) | 0% (inactive) | 1.65 |
| Cc1oc(-c2ccc(Cl)cc2)nc1CN1CCCC(C(=O)NCCCN2CCCC2=O)C1 (stereo not drawn) | 14% (inactive) | 13.6 |
| Oc1ccccc1CNc1nc2ccccc2n1CCN1CCCCC1 | 22.7% (inactive) | 12.2 |
| COc1ccccc1N1CCN(Cc2cc(Br)c(O)c3ncccc23)CC1 | 35.3% (inactive) | 17.4 |
| COc1ccc(-c2cc(-c3ccc(F)cc3)nc(N3CCN(C)CC3)n2)cc1 | 33.3% (inactive) | 14.8 |
| Cc1ccc(-c2noc(CCC(=O)NCCCN3CCN(c4ccc(F)cc4)CC3)n2)cc1 | 0% (inactive) | 17.4 |
| CCn1c(=S)ccc2ccc(OC)cc21 | 12.9% (inactive) | 1.95 |
| O=C(CCCCCn1c(=O)[nH]c2ccccc2c1=O)NCCCN1CCN(c2ccccc2F)CC1 | 27.8% (inactive) | 3 |
| Cc1ccccc1Cn1cnc2c(cnn2C(C)(C)C)c1=O | 15.4% (inactive) | 5.05 |
